Results on 91 compounds are retold here after PubChem BioAssay AID720514 (Broad Institute, 2013).

Structures are written as SMILES. Hit rate of the full screen: of about 2,100 compounds, about 300 (14%) were called active. Inconclusive results (about 2%) are left out.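 How the source made its calls: active means every replicate test run called active, with the signal falling and half-maximal concentration within twice the top valid dose; inconclusive means the replicate test runs disagree in their calls; inactive means every test run inactive, including effects in the opposite direction.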 Only a sample is shown. Measured potencies and affinities stand elsewhere.

The assay can be described thus: inhibitors of PGC1a acetylation in cells, dose response, cell-based, cherry-picked samples (AID 720514).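 Further: actives lower the acetylation signal so they count as inhibitors of PGC1a acetylation.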 Particulars: U2OS PGC1a acetylation, AlphaLISA, overnight; series mostly up to 19.5 µM.
Consider `Cc1ccc(S(=O)(=O)CCSC(=N)N)cc1`, for which the call was inactive.

For `CC(=O)c1ccc(NC(=O)CSCC(=O)Nc2ccc3ccccc3c2)cc1`, the outcome was inactive.

In the case of `CC1CC1C(=O)OCC(=O)NCc1ccc(Cl)cc1` (stereo unspecified), the compound was called inactive.

`COc1ccc(CC(=O)OCC(=O)NCc2ccco2)cc1`: the outcome was inactive.

`O=C(NCc1ccco1)c1scc2c1OCCO2`: the compound was classed as inactive.

With `CC1CCCCN1C(=O)/C(=C\c1ccccc1)c1ccccc1` (stereo unspecified), the compound was classed as inactive.

Take `CCSc1ccc(NC(=O)c2cccnc2)cc1`: the outcome was inactive.

For `CCS(=O)(=O)N[C@H]1C=C[C@H](CC(=O)N2CCCCC2)O[C@H]1CO`, the compound was called inactive.

For the compound `C[C@H]1CN([C@@H](C)CO)S(=O)(=O)c2ccc(-c3cncnc3)cc2O[C@H]1CN(C)C(=O)CN(C)C`, the outcome was inactive.

In the case of `CC(=O)N(C)C[C@H]1Oc2cc(-c3ccc(C#N)cc3)ccc2S(=O)(=O)N([C@@H](C)CO)C[C@@H]1C`, the call was inactive.

Take `COc1ccc(S(=O)(=O)Nc2ccc3c(c2)C(=O)N([C@@H](C)CO)C[C@@H](C)[C@H](CN(C)S(=O)(=O)c2ccc(Cl)cc2)OCCCC[C@H](C)O3)cc1`: the call was inactive.

For the compound `COc1cc(CN2CC3(CCN(S(=O)(=O)c4cccs4)CC3)c3c(n(C)c4cc(OC)ccc34)[C@H]2CO)cc(OC)c1`, the result was inactive.

Regarding `O=S(=O)(c1cccc(F)c1)N1CCN(Cc2cc3c(cc2Br)OCCO3)CC1`, the call was inactive.

For the compound `Cc1ccc(-n2cccn2)c(CN2CCCC(C(=O)c3sccc3C)C2)c1` (stereo unspecified), the call was inactive.

Regarding `CCCNC(=O)[C@H]1[C@H](CO)[C@H]2Cn3c(ccc(-c4ccccc4)c3=O)[C@H]2N1C(=O)C1CC1`, the outcome was inactive.

For `Cc1cc2c(cc1S(=O)(=O)N1CCc3ccccc31)NC(=O)CO2`, the result was inactive.

As to `CCOc1ccccc1N(C)C(=O)C1CCN(S(=O)(=O)c2cccc3nonc23)CC1`, the result was inactive.

For the compound `CCOC(=O)C1=CC[C@@H](c2ccc([N+](=O)[O-])cc2)N(S(=O)(=O)c2ccc(C)cc2)[C@H]1c1ccccc1`, the result was inactive.

With `Cc1ccc(-c2nnc(N3CCN(C(=O)COc4ccccc4)CC3)c3ccccc23)cc1`, the compound was classed as inactive.

For the compound `CN1/C(=C\C(=O)c2cccc(S(=O)(=O)N3CCCCC3)c2)C(C)(C)c2ccccc21`, the compound was called inactive.

Consider `CCOc1ccccc1CN1CCN(C2CCC2)CC1CCO` (stereo unspecified), for which the call was inactive.

`CC(=O)c1cccc(N(C(=O)Cn2nnc3ccccc32)C(C(=O)NCc2ccccc2)c2ccccn2)c1` (stereo unspecified): the compound was called inactive.

Regarding `COc1ccc(-c2nc(N)c(C#N)c(-c3cccnc3)c2C)cc1`, the result was inactive.

In the case of `COc1ccc(OC)c(NC(=O)CSc2nnc(-c3cccnc3)s2)c1`, the compound was classed as inactive.

`CCCOc1ccc(C(=O)Nc2cccnc2)cc1`: the compound was called inactive.

Consider `CCOC(=O)c1c(-c2ccc(C)cc2C)csc1NC(=O)CSc1nnnn1C`, for which the compound was called inactive.

For `CCOC(=O)c1oc2ccc(S(=O)(=O)N3CCC(C)CC3)cc2c1C`, the outcome was inactive.

As to `O=C(CCCn1c(=O)[nH]c2cc(Cl)ccc2c1=O)NCCC1=CCCCC1`, the compound was called inactive.

For the compound `C[C@@H]1CN([C@H](C)CO)C(=O)c2c(c3ccccc3n2C)-c2ccccc2CO[C@@H]1CN(C)C(=O)Nc1ccccc1C(F)(F)F`, the call was inactive.

For the compound `COc1cc(OC)c2c(-c3cccc(-c4cccc(C)c4)c3)cc(=O)oc2c1`, the compound was called inactive.

`COc1ccc(CCNC(=O)c2cc(-c3ccco3)on2)cc1OC`: the compound was classed as inactive.

As for `O=C1OC(Oc2ccc(Br)cc2)(c2ccccc2)c2ccccc21` (stereo unspecified), the outcome was inactive.

Consider `CC(=O)c1ccc(NC(=O)N2CCc3ccccc3C2)cc1`, for which the result was inactive.

`CC(=O)c1cccc(N(C(=O)c2cnccn2)C(C(=O)NCc2ccccc2)c2ccco2)c1` (stereo unspecified): the compound was called inactive.

`C[C@H](CO)N1C[C@H](C)[C@@H](CN(C)Cc2ccc3c(c2)OCO3)Oc2ccc(NC(=O)Nc3ccc4c(c3)OCO4)cc2CC1=O`: the call was inactive.

As to `C[C@@H]1CN([C@@H](C)CO)C(=O)c2cccc(NC(=O)c3ccc(-c4nccs4)cc3)c2O[C@@H]1CN(C)C(=O)Nc1ccc(C(F)(F)F)cc1`, the compound was called inactive.

For the compound `C[C@@H]1CN([C@@H](C)CO)C(=O)Cc2cc(NC(=O)Cc3ccccc3)ccc2O[C@H]1CN(C)C(=O)Nc1ccccc1`, the call was inactive.

Consider `C[C@H]1CN([C@@H](C)CO)C(=O)c2cccc(NC(=O)c3cnccn3)c2O[C@H]1CN(C)Cc1ccc(C(=O)Nc2ccccc2N)cc1`, for which the result was inactive.

On to `C[C@H]1CN([C@@H](C)CO)C(=O)c2cccc(NC(=O)Nc3cccc4ccccc34)c2O[C@H]1CN(C)Cc1ccc(C(=O)Nc2ccccc2N)cc1`, for which the result was inactive.

Regarding `Cc1cc(Cn2nc(C(=O)NCc3cccc(C(F)(F)F)c3)cc2-c2ccccc2)on1`, the call was inactive.

For `C[C@@H]1CN([C@@H](C)CO)C(=O)c2c(c3ccccc3n2C)-c2ccccc2CO[C@@H]1CN(C)C(=O)Nc1cccc(C(F)(F)F)c1`, the call was inactive.

Turning to `C=C/C=C/[C@@H]1C(=C)CN2[C@H]1[C@H](Cc1ccccc1)OC(=O)[C@@H]2Cc1ccccc1`, the compound was called inactive.

As for `O=C(NCCC(c1ccccc1)c1ccccc1)c1ccc(Br)o1`, the result was inactive.

As for `CC(C)[C@H](C)NC(=O)N(C)C[C@H]1OCc2ccccc2-c2c(n(C)c3ccccc23)C(=O)N([C@H](C)CO)C[C@H]1C`, the compound was classed as inactive.

Turning to `COc1ccc2c(c1)CCc1c(C(=O)NCCCn3ccnc3)noc1-2`, the compound was called inactive.

Take `Cc1ccc(S(=O)(=O)N[C@@H]2C=C[C@H](CC(=O)NCCN3CCCCC3)O[C@@H]2CO)cc1`: the compound was classed as inactive.

For the compound `CCCCC(=O)Nc1ccc(C(=O)NCCCn2ccnc2)cc1`, the outcome was inactive.

In the case of `OC[C@H]1O[C@@H](n2cnc3c(NCc4ccco4)ncnc32)[C@H](O)[C@@H]1O`, the call was inactive.

`O=C(Nc1ccc(F)cc1)N1CCCCN2[C@@H](CO)[C@@H](c3ccc(C#Cc4ccccc4)cc3)[C@@H]2C1`: the compound was called inactive.

For `O=C(Nc1ccc(F)cc1)N1CCN(c2nc3ccccc3s2)CC1`, the compound was called inactive.

As to `O=C(Nc1ccccc1F)N1CCCCN2[C@H](CO)[C@H](c3ccc(C#Cc4ccccc4)cc3)[C@H]2C1`, the outcome was inactive.

Turning to `O=c1[nH]nc(SCCS(=O)(=O)c2ccc(F)cc2)n1-c1ccccc1`, the result was inactive.

`Cc1cc(C)cc(N(CC(=O)NC2CC3CCC2C3)S(C)(=O)=O)c1` (stereo unspecified): the outcome was inactive.

As for `O=C(CN1CCC(N2CCCCC2)CC1)N1CCCc2ccccc21`, the compound was classed as inactive.

With `CCCc1cc2c(cc1N(C)S(=O)(=O)c1ccccc1)OCO2`, the compound was called inactive.

For the compound `Cc1ccc(NC(=O)CN2CCC(NC(=O)Cc3ccccc3)CC2)c(C)c1`, the outcome was inactive.

`O=C(Nc1ccccc1-c1ccccc1)NC1CC2CCCC(C1)N2Cc1ccc(F)cc1` (stereo unspecified): the call was inactive.

For the compound `Cc1nn2c(NCCCN3CCOCC3)c3c(nc2c1-c1ccccc1)CCC3`, the compound was called inactive.

In the case of `O=C(Cn1nc(C(=O)O)c2ccccc2c1=O)Nc1cccc(Br)c1`, the result was inactive.

Turning to `COC(=O)c1cc2ccsc2n1CC(=O)Nc1cc(Cl)ccc1OC`, the compound was classed as inactive.

Consider `Cc1ccc(/C(N)=N/OC(=O)c2ccco2)cc1`, for which the call was inactive.

As to `CCCCN(CCCC)S(=O)(=O)c1ccc2oc(C(=O)N3CCOCC3)c(C)c2c1`, the compound was called inactive.

Regarding `COC(=O)[C@@]1(C)[C@H]2C(=O)N(Cc3ccccc3)C(=O)[C@H]2[C@H]2CN=C(SCC3CC3)N21`, the outcome was inactive.

Regarding `COc1ccc(-n2c(=O)c3c4c(sc3n3c(=S)[nH]nc23)CCC4)cc1`, the compound was classed as inactive.

For the compound `CCOc1ccc(NC(=O)CN2CCC(n3cnc4cc(F)ccc43)CC2)cc1`, the compound was classed as inactive.

For the compound `CO[C@@H](C(=O)N(C)C[C@H]1OCc2ccccc2-c2c(n(C)c3ccccc23)C(=O)N([C@H](C)CO)C[C@H]1C)c1ccccc1`, the call was inactive.

Turning to `Cc1ccc(Cl)cc1NC(=O)Cn1nc(-c2cccs2)ccc1=O`, the outcome was inactive.

For the compound `Cc1ccccc1NC(=O)c1nc(S(C)(=O)=O)ncc1Cl`, the call was inactive.

With `C[C@@H]1CN([C@H](C)CO)C(=O)c2c(c3ccccc3n2C)-c2ccccc2CO[C@@H]1CN(C)C(=O)Nc1ccc2c(c1)OCO2`, the compound was classed as inactive.

Take `CC(Oc1ccc(Cl)cc1Cl)c1nc(-c2ccc(NC(=O)c3cccnc3)cc2)no1` (stereo unspecified): the compound was called inactive.

Consider `Cc1ccc(-c2nn(C)c(=O)c3ccccc23)cc1S(=O)(=O)NCCN(C)C`, for which the result was inactive.

As for `O=C(C[C@H]1CC[C@H](NC(=O)NC2CCCCC2)[C@H](CO)O1)NCc1ccc(Cl)cc1`, the compound was classed as inactive.

For `CCCCSc1ccc(NC(=O)c2cccnc2)cc1`, the compound was classed as inactive.

As for `CCn1c(SCC(N)=O)nnc1C(C)C`, the compound was called inactive.

Take `O=C1NC(=Nc2ccccc2Cl)S/C1=C\c1cccc([N+](=O)[O-])c1O`: the call was inactive.

In the case of `CC1(Cc2ccc(Cl)s2)C(=O)Nc2c(Cl)ccc(Cl)c21` (stereo unspecified), the call was inactive.

Consider `O=C(NCc1ccccc1)N1CCC(n2cnc3cc(F)ccc32)CC1`, for which the compound was called inactive.

Consider `COc1ccc(C(=O)NN(C)c2nc(-c3ccccc3)cc(C)c2S(C)(=O)=O)cc1`, for which the compound was classed as inactive.

`O=C(NCc1ccccc1)c1ccc(NC(=O)C2CC2)cc1`: the call was inactive.

Consider `CSc1nn(-c2ccc(C(=O)OC(C(=O)NC(N)=O)C(C)C)cc2)c(=S)s1` (stereo unspecified), for which the outcome was inactive.

On to `CC(=O)Nc1ccc(NC(=O)CN(c2cc(Cl)ccc2Cl)S(C)(=O)=O)cc1`, for which the compound was called inactive.

Consider `Cc1nc(N2CCN(S(=O)(=O)c3ccc(F)cc3)CC2)c2c(-c3cccs3)csc2n1`, for which the result was inactive.

With `Cc1ccc(S(=O)(=O)NC(CC(C)C)C(=O)N2CCCCCCC2)cc1` (stereo unspecified), the outcome was inactive.

For the compound `O=[N+]([O-])c1ccc(S(=O)(=O)c2cccc(C(F)(F)F)c2)nc1`, the call was inactive.

Take `Nc1ccccc1Oc1ncc(C(F)(F)F)cc1Cl`: the result was inactive.

Turning to `CCOC(=O)c1sc2nc(C)nc(NCc3ccccc3OC)c2c1C`, the outcome was inactive.

Take `CCO[C@H]1OC(C(=O)Nc2ccccc2)=C[C@@H](c2csc3ccccc23)[C@@H]1CCCO`: the compound was classed as inactive.

Turning to `O=C(NCCCN1CCOCC1)c1ccccc1N1C(=O)[C@@H]2Cc3c([nH]c4ccccc34)C(c3ccccc3)N2C1=O` (stereo partly specified), the outcome was inactive.

`O=C(Cc1ccccn1)NCC[C@@H]1CC[C@H](NC(=O)Nc2ccc(C(F)(F)F)cc2)[C@@H](CO)O1`: the outcome was inactive.

Consider `O=C(Cc1ccccn1)NCC[C@@H]1CC[C@@H](NC(=O)Nc2ccc(C(F)(F)F)cc2)[C@@H](CO)O1`, for which the outcome was inactive.

Regarding `Cc1cccc2sc(N3CCN(C(=O)c4cccs4)CC3)nc12`, the call was inactive.
